High-throughput results deposited in PubChem BioAssay by several laboratories.
The list is not random: actives were taken first. Their share in the collection is about 3.6%.
TROY NFkB inh – TROY signaling inhibition | actives 0.98% (n = 360,000) | Q293 LMP1-TROYcd NF-kB luciferase reporter, 4 h | inhibition, % at 10 µM;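 active means compounds whose plate-normalised and pattern-corrected inhibition of the luciferase reporter signal at the single screening dose is 50% or more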
LMP1 NFkB inh – inhibitors of Epstein-Barr LMP1-induced NF-kappaB reporter. LMP1-induced NF-kappaB luciferase reporter cells, luminescence. inhibition, % at 12.5 µM. actives 0.69% (n = 350,000); in the data active means inhibition above about 41%; inconclusive means no clear call, values can overlap the other calls;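 further: 0% = neutral control wells and 100% = reference inhibitor control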
LGR2 inh – Drosophila LGR2 receptor signaling inhibition; HEK293 LGR2, CRE-luciferase, bursicon-stimulated, 4 h; inhibition, % at 9.99 µM; actives 0.35% (n = 380,000); AID 720647;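 active means drop in luminescence signal, shown as inhibition above about 50% in the replicate tests, limit read from the data, passing the limit was not always enough; inconclusive means probably only some replicates passing the limit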;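 further: agonist challenge used bursicon conditioned medium at about half maximal strength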
HSF1 activator – increases HSF-1 driven luciferase reporter signal. NIH3T3-HGL HSF-1 luciferase reporter, MG132, 8 h; 100% = twice DMSO control signal. actives 1.7% (n = 300,000). activation, % at 9 µM;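 active means mean replicate activation of at least 50% with a set share of replicates each reaching 50%; inconclusive means only one of those two conditions met; inactive means mean below 50% and too few replicates reaching it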;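 further: 0% = median of the neutral control wells and 100% = twice that signal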
TWEAK Fn14 block – inhibitors of TWEAK-Fn14 interaction signaling | TWEAK-stimulated Fn14 reporter cells, luciferase luminescence, 8 h | inhibition, % at 10 µM | actives 2% (n = 360,000) | AID 1159606; in the data active means inhibition above about 50%
HSF1 inhib – HSF1 inhibition; AID 2098; activity change, negative = inhibition, % at 7.5 µM (by protocol); actives 0.77% (n = 300,000); NIH3T3-HGL HSE-luciferase, MG132-induced, luminescence 8 h; stronger effect = lower value;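 active means more than half of replicate wells show activity change below -50%, luminescence cut by over half; inconclusive means some wells, but at most half, below -50%; inactive means no replicate well below -50%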;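 further: luciferase reports HSF-1 transcriptional activity via heat shock element; 0% = median of DMSO wells and -100% = zero luminescence signal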
The depositor's hits bear a star; ? = inconclusive; . = no result shown.

SMILES | TROY NFkB inh | LMP1 NFkB inh | LGR2 inh | HSF1 activator | TWEAK Fn14 block | HSF1 inhib
Cc1cc(C)n(-c2ccc(C(=O)Nc3ccc(C)c(S(=O)(=O)N(C)C)c3)cc2)n1 | 20 | 17 | 11 | -13 | 53* | 4
CNC[C@H]1OCCCC[C@H](C)Oc2ccc(NC(=O)C3CCCCC3)cc2C(=O)N([C@H](C)CO)C[C@@H]1C | . | . | -2 | . | . | .
CCCCSc1nnc2c(n1)[nH]c1ccccc12 | -72 | -4 | . | ? | 9 | 23
COc1ccc(N=C2SCC(=O)N2CCc2ccc(OC)c(OC)c2)cc1 | 13 | 6 | . | -8 | -4 | 4
O=C(O)c1cccc(-c2nc3ccccc3[nH]2)c1 | -44 | 39 | 94* | -38 | 8 | -29
CCOc1ccc2nc(NC(=O)c3ccccn3)sc2c1 | 67* | 57* | 89* | 20 | -5 | 10
COc1ccc2c(c1)oc(=O)c1c3ccccc3[nH]c21 | -55 | -38 | . | 71* | 2 | 21
Cc1nc2c(C#N)c(C)[nH]n2c(=O)c1Cc1ccccc1 | 31 | -3 | -1 | . | 64* | .
O=C(Nc1nccs1)c1cccc(N2C(=O)c3cccc4c([N+](=O)[O-])ccc(c34)C2=O)c1 | . | -9 | . | 170* | 85* | 148
CC1CC(C)(C)Nc2ccc(OC(=O)c3ccco3)cc21 (stereo unspecified) | 49 | 25 | . | -29 | 89* | -10
Cc1nc(-c2cccc(NC(=O)c3ccco3)c2)cs1 | -32 | -13 | -6 | -5 | -5 | -2
CCCn1c(N2CCN(C(=O)Nc3ccccc3)CC2)nc2ccccc21 | -37 | 6 | -1 | 1 | 0 | 0
C[C@H](CO)N1C[C@H](C)[C@H](CN(C)C(=O)CCCN(C)C)OCCCC[C@H](C)Oc2ccc(NC(=O)Nc3ccccc3)cc2C1=O | . | . | 5 | . | . | .
CCOC(=O)c1ccc(NC(=S)N2CCSC2c2ccc(Cl)cc2)cc1 (stereo unspecified) | 9 | -3 | -5 | . | 20 | .
CCc1ccc(Nc2nnc(SCC(=O)Nc3cccc(S(=O)(=O)NC4=NCCCCC4)c3)s2)cc1 | 3 | 4 | -24 | 55* | 15 | 26
CCOC(=O)Cc1nnc(NC(=O)C(CC)Sc2nc(C)cc(C)n2)s1 (stereo unspecified) | -4 | -1 | 20 | 12 | -32 | -3
C[C@@H]1CN([C@H](C)CO)C(=O)Cc2cc(NC(=O)Cn3cnnn3)ccc2O[C@@H]1CN(C)Cc1ccc(Oc2ccccc2)cc1 | . | . | -14 | . | . | .
O=c1cc(-c2ccc(O)cc2)oc2ccc3ccccc3c12 | 88* | -7 | 100* | . | 102* | .
CN1C(=O)c2cc(NC(=O)C3CC3)ccc2OC[C@H]2O[C@H](CC(=O)NCC3CCCCC3)CC[C@H]21 | . | . | -12 | . | . | .
COC(=O)C[C@H]1CC[C@H]2[C@@H](COc3ccc(NC(=O)c4ccccc4)cc3C(=O)N2C)O1 | . | . | 7 | . | . | .
O=C(Nc1ccc2c(c1)nc1n2CCSC1)c1ccco1 | -11 | 45* | . | 30 | 48 | 7
CCOC(=O)c1c(C)[nH]c(C(=O)N/N=C/c2cc([N+](=O)[O-])ccc2O)c1C | 77* | 17 | 3 | -64 | 77* | -59*
c1ccc(CNc2nc(NCc3cccs3)nc3ccsc23)cc1 | 61* | . | 57* | . | 8 | .
CNC(=O)c1ccc(S(=O)(=O)c2ccc(Cl)cc2)c(NC(C)=O)c1 | 21 | 10 | 1 | -28 | 14 | -10
C[C@H](CO)N1C[C@H](C)[C@@H](CN(C)Cc2ccc3c(c2)OCO3)Oc2ccc(NS(=O)(=O)c3ccccc3)cc2CC1=O | . | . | -8 | . | . | .
SMILES | TROY NFkB inh | LMP1 NFkB inh | LGR2 inh | HSF1 activator | TWEAK Fn14 block | HSF1 inhib
C[C@H]1CN([C@@H](C)CO)C(=O)c2cc(C3=CCCCC3)cnc2O[C@@H]1CN(C)Cc1ccccn1 | . | . | 2 | . | . | .
COc1cc2c(cc1NC(=O)Nc1ccc(C)cc1)oc1ccccc12 | -55 | -9 | . | -2 | -6 | 13
CC(C)(C)CC(=O)Nc1nnc(C(F)(F)F)s1 | 15 | -14 | . | 3 | -2 | -3
CNC(=O)C[C@@H]1CC[C@H]2[C@@H](COc3ccc(NC(=O)Nc4ccccc4)cc3C(=O)N2C)O1 | . | . | -1 | . | . | .
Cc1ccsc1C(=O)OCC(=O)N(C)C1CCCCC1 | 32 | -18 | 10 | . | 63* | .
CCOc1cccc(C(=O)Nc2nc(-c3ccc(S(=O)(=O)N4CCOCC4)cc3)cs2)c1 | 50* | 25 | . | -33 | 36 | -28
COc1ccc(NC(=O)c2cc3ccccn3n2)cc1 | -5 | 16 | 27 | 22 | 63* | 8
C=CCNC(=S)N/N=C/c1ccc(-c2ccc(Br)cc2)o1 | -54 | 2 | -7 | 78* | 6 | 41
c1ccc(OCCSc2nnc3sc4ccccc4n23)cc1 | 67* | 70* | 92* | -4 | 91* | 11
O=C1S/C(=C/c2ccc(N3CCOCC3)o2)C(=O)N1Cc1ccc(F)cc1 | 2 | -4 | . | 155* | -11 | 103
C[C@@H]1CCCCO[C@@H](CN(C)C(=O)c2ccccc2)[C@H](C)CN([C@@H](C)CO)C(=O)c2cc(NC(=O)CCCN(C)C)ccc2O1 | . | . | 11 | . | . | .
O=C(COc1ccc2c(c1)CCC2)Nc1ccccn1 | 71* | -8 | 74* | -12 | 97* | -4
CC1=C(C(=O)Nc2ccccn2)C(c2ccc(Br)cc2)NC(=S)N1 (stereo unspecified) | -73 | -25 | -89 | 39 | -28 | 31
CN(C)CCOCCOc1ccc(Cl)cc1C(C)(C)C | -34 | 4 | -9 | 26 | -26 | 7
CC(=O)c1ccc(Sc2nnnn2-c2ccccc2)c([N+](=O)[O-])c1 | 37 | -15 | 76* | -31 | 98* | -32
C[C@@H]1CN([C@H](C)CO)S(=O)(=O)c2ccc(Br)cc2O[C@@H]1CN(C)C(=O)c1cnccn1 | . | . | 0 | . | . | .
CS(=O)(=O)Nc1ccc2c(c1)[C@H]1C[C@@H](CC(=O)NCc3ccc(-c4ccccc4)cc3)O[C@H](CO)[C@H]1O2 | . | . | 21 | . | . | .
CC1SC(c2ccc(Cl)cc2)NC1=O (stereo unspecified) | -13 | -2 | . | 68* | -22 | 24
COc1ccc(-c2nc3ccccc3[nH]2)cc1 | 36 | 30 | 12 | 4 | 66* | -2
CCOCCCNC(=O)c1cc2c(s1)-c1ccccc1SC2 | 0 | 5 | 5 | 4 | -15 | 4
COc1ccc(-n2c(C)cc(C(=O)COC(=O)c3ccc(O)cc3O)c2C)cc1 | 23 | 17 | . | . | 54* | .
c1ccc(-c2ccc(-c3nc(-c4ccncc4)no3)cc2)cc1 | 30 | 3 | . | 47 | 65* | 18
CC(=O)N(C)C[C@H]1Oc2cc(C3=CCCCC3)ccc2S(=O)(=O)N([C@H](C)CO)C[C@@H]1C | . | . | 1 | . | . | .
